Experimental data taken from PubChem BioAssay AID651673 (Broad Institute, 2012).
This is one part of the list. The source made the active and inactive calls.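 The calls were made as follows: active = signal drop giving an AC50 within twice the top valid tested concentration of each sample (actives reach about 35 µM in these data); inactive = activity opposite to expected, plus the rest.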

Assay: DNA binding of candidate compounds, dose response, artefact control for RAD54 inhibitor project, biochemical, fluorescence polarization, cherry-pick (AID 651673);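 also: polarization loss reports compound binding to salmon sperm DNA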
Conditions: Acridine orange-DNA displacement, 20 min; series mostly up to 35 µM

outcome, inactive:
CN1CCN(CCCNC(=O)c2cc3c(=O)oc4ccccc4c3s2)CC1
CCOC(=O)C1C(=O)NC(N2CCN(c3ccccc3)CC2)=NC1c1ccco1 (stereo not drawn)
CCOCCCNC(=S)Nc1ccc2nc(N3CCN(CC)CC3)cc(C)c2c1
COc1ccccc1C(=O)C(O)c1ccccc1OC (stereo not drawn)
CCN(CC)CCCNC(=O)c1cc2c(=O)[nH]c3ccc(C)cc3c2s1
CC1CCc2sc3nc(N4CCN(CCO)CC4)n4ncnc4c3c2C1 (stereo not drawn)
Cc1nc2ccccc2c2oc(C(=O)NCCCN3CCC(C)CC3)cc12
CCn1c(=N)c(C(=O)NCCCOC)cc2c(=O)n3cccc(C)c3nc21
CCN(CC)CCn1c2ccc(Cl)cc2c2nc(C)sc21
Cc1cccn2c(=O)c3cc(C#N)c(=O)n(CCCN4CCOCC4)c3nc12
Cc1cc2oc3ccc(NCCC4CCCN4C)cc3c(=O)c2cc1C (stereo not drawn)
O=C(NCCCN1CCOCC1)c1cnn2c(-c3ccccc3)cc(-c3ccccc3)nc12
CN(C)CCN(C(=O)CN1C(=O)c2ccccc2C1=O)c1nc2cc3c(cc2s1)OCCO3
COc1ccc(C(=O)Nc2cc(C)c(NC(=O)c3ccccc3OC)cn2)cc1
c1ccc(-c2nnc(SCc3nc4ccccc4[nH]3)o2)cc1
COc1ccc(CCn2c(=N)c(C(=O)NCC3CCCO3)cc3c(=O)n4cccc(C)c4nc32)cc1OC (stereo not drawn)
COc1cccc2sc3cc(NCC[C@@H]4CCCN4C)ccc3c(=O)c12
COC(=O)c1c(NC(=O)c2ccc(S(=O)(=O)N3CCOCC3)cc2)sc2c1CCN(C(C)C)C2
